# Results reported in the supplement of paper PMC10981050.
# Where “and” joins values, the source holds several entries; their conditions need not be identical. Identical values can stand only once. Counter-ions that a name gives are not always drawn.
# Columns and labels:
# Assay in all cases: cell viability relative to vehicle control; higher = less cytotoxic
# Conditions in all cases: 10 µM
# [1] = tested on: K562
# In short: (§1)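 Mutant clones made by CRISPR editing and their isogenic wild-type counterparts, from four leukaemia lines, were exposed to a single 10 µM dose of each library compound for 48 h. The supernatant was then removed and CellTiter-Glo luminescence was read. Viability was reported as percent of the on-plate vehicle control.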
# [2] = tested on: MARIMO
# In short: as §1
# [3] = tested on: MOLM14
# In short: as §1
# [4] = tested on: OCI-AML2
# In short: as §1
Compound,cell viability ([1]; SRSF2 genotype: SRSF2 P95H/wt),cell viability ([1]; SRSF2 genotype: SRSF2 wt/wt) [%],cell viability ([2]; SRSF2 genotype: SRSF2 P95H/wt) [%],cell viability ([2]; SRSF2 genotype: SRSF2 wt/wt) [%],cell viability ([3]; SRSF2 genotype: SRSF2 P95H/wt) [%],cell viability ([3]; SRSF2 genotype: SRSF2 wt/wt) [%],cell viability ([4]; SRSF2 genotype: P95H/wt) [%],cell viability ([4]; SRSF2 genotype: wt/wt) [%]
C=CC(=O)N[C@H]1CCOC[C@H]1Nc1ncc2cc(-c3c(Cl)c(OC)cc(OC)c3Cl)ccc2n1,78.2% and 81.3%,80.2,85.8,90.5,78.8,79.8,66.8,72.7
CC(=O)OC1CC2CCC1(C)C2(C)C (stereo unspecified) [Bornyl acetate],109% and 107%,114,107,107,98.8,104,110,107
CNC1CCCN(c2c(F)cc3c(=O)c(C(=O)O)cn(C4CC4)c3c2OC)C1 (stereo unspecified) [Balofloxacin],104% and 108%,105,107,105,107,109,106,94.3
CC[C@H]1[C@@H](O)[C@@H]2[C@H](CC[C@]3(C)[C@@H]([C@H](C)CCC(=O)O)CC[C@@H]23)[C@@]2(C)CC[C@@H](O)C[C@@H]12 [Obeticholic Acid],106% and 109%,102,107,105,103,105,107,110
CCCCCCCCCCCCCc1cccc(O)c1C(=O)O [Ginkgolic Acid (C130)],108% and 100%,108,103,107,104,110,102,103
"CC(=O)c1cc(O)ccc1O [2',5'-Dihydroxyacetophenone]",90.6% and 97.4%,97.7,94.6,87.5,103,97.6,94.7,101
CC1CCCCCCCCCCCCC(=O)C1 (stereo unspecified) [Muscone],91.4% and 89.5%,87.4,87.1,97.1,90.6,89.2,82,90.7
CCCCCCCCCCCCCCCCO [1-Hexadecanol],102% and 92.5%,98.6,100,109,101,103,94.5,116
OC[C@H]1O[C@@](CO)(OC[C@@]2(OC[C@@]3(OC[C@@]4(O[C@H]5O[C@H](CO)[C@@H](O)[C@H](O)[C@H]5O)O[C@H](CO)[C@@H](O)[C@@H]4O)O[C@H](CO)[C@@H](O)[C@@H]3O)O[C@H](CO)[C@@H](O)[C@@H]2O)[C@@H](O)[C@@H]1O [1F-Fructofuranosylnystose],110% and 109%,104,109,103,103,107,101,108
CC1Cc2ccccc2N1NC(=O)c1ccc(Cl)c(S(N)(=O)=O)c1 (stereo unspecified) [Indapamide (Lozol)],108% and 105%,103,106,105,106,106,114,104
CNC[C@H](O)[C@@H](O)[C@H](O)[C@H](O)CO.CNC[C@H](O)[C@@H](O)[C@H](O)[C@H](O)CO.O=C([O-])CN(CCN(CC(=O)[O-])CC(=O)O)CCN(CC(=O)[O-])CC(=O)O.[Gd+3] [Gadopentetate Dimeglumine],96.2% and 95.2%,101,94.1,98.4,99.2,98,98.2,97.7
N#Cc1ccc(Oc2ccc3c(c2)COB3O)cc1 [Crisaborole (AN2728)],93.3% and 84%,90.8,73.8,72.9,68.2,77.7,90,79.3
C=CC(=O)Nc1cccc(Nc2nc(Nc3ccc(NC4CN(CCF)C4)cc3OC)ncc2C(F)(F)F)c1,55.2% and 53.1%,64.8,22.3,19.6,4.64,10.4,12.3,17.9
COc1ccc(C[C@@H]2c3cc(Oc4cc(C[C@@H]5c6cc(OC)c(OC)cc6CCN5C)ccc4O)c(OC)cc3CCN2C)cc1 [Neferine],109% and 107%,99,104,120,106,109,102,102
O=c1[nH]c(=O)n([C@H]2C[C@H](O)[C@@H](CO)O2)cc1Br [Bromodeoxyuridine (BrdU)],90.5% and 102%,96.1,91.2,88,80.8,79.1,90.5,99.9
Cc1cnc(NC(=O)Nc2cc(Br)c(C)cc2OC[C@@H]2CNCCO2)cn1,8.35% and 7.58%,8.76,20.6,8.01,10.8,6.96,12.8,12.1
COc1cc(Nc2ncc3c(n2)-c2ccc(Cl)cc2C(c2c(F)cccc2OC)=NC3)ccc1C(=O)O [MLN8237 (Alisertib)],46.2% and 63.8%,60,87.3,108,30.6,17.7,43.5,44.5
CCn1c(C(=O)N(C2CC2)C2CC2)cc2c3c(ncn3C)c(Nc3cc(C)n(C)n3)nc21,103%,108,108,102,41.6,38.5,43,57.1
"Cc1cc(Nc2cc(N3CCN(C)CC3)nc(Sc3ccc(NC(=O)C4CC4)cc3)n2)n[nH]1 [VX-680 (MK-0457, Tozasertib)]",16.4% and 18.7%,14.8,53.6,38,6.03,9.53,14.4,19.3
O=C(O)CCN1C(=O)/C(=C/c2ccc(-c3ccc([N+](=O)[O-])cc3)o2)SC1=S,104% and 106%,111,100,98.5,93.3,101,103,109
O=C(C=Cc1ccccc1)NC(NC(=S)Nc1ccc(Cl)cc1)C(Cl)(Cl)Cl (stereo unspecified),81.5% and 86.5%,86.9,102,104,90.4,96,99.1,100

Compound,cell viability ([1]; SRSF2 genotype: SRSF2 P95H/wt),cell viability ([1]; SRSF2 genotype: SRSF2 wt/wt) [%],cell viability ([2]; SRSF2 genotype: SRSF2 P95H/wt) [%],cell viability ([2]; SRSF2 genotype: SRSF2 wt/wt) [%],cell viability ([3]; SRSF2 genotype: SRSF2 P95H/wt) [%],cell viability ([3]; SRSF2 genotype: SRSF2 wt/wt) [%],cell viability ([4]; SRSF2 genotype: P95H/wt) [%],cell viability ([4]; SRSF2 genotype: wt/wt) [%]
O=C(O)C(O)Cc1ccc(O)c(O)c1 (stereo unspecified) [Sodium Danshensu],98.7% and 92.4%,95.5,95.5,107,96.4,98.8,93.7,104
O=C(Cc1ccc(-c2ccc(OCCN3CCOCC3)cc2)cn1)NCc1ccccc1,10.7% and 34.3%,33,6.74,9.4,1.55,2.72,4.61,8.35
CC(C)[C@H]1C(=O)N[C@@H](CCCNC(=N)N)C(=O)NCC(=O)N[C@@H](CC(=O)O)C(=O)N[C@H](Cc2ccccc2)C(=O)N1C [Cilengitide trifluoroacetate],98.5% and 105%,101,102,99.1,103,99.5,104,109
NS(=O)(=O)c1ccc(NC(=S)N2CCN(CC=Cc3ccccc3)CC2)cc1,85.3% and 88.8%,93.5,83.5,76.7,95.3,99.2,64.5,76.5
CC(=O)Nc1cccc(-n2c(=O)n(C3CC3)c(=O)c3c(Nc4ccc(I)cc4F)n(C)c(=O)c(C)c32)c1,67.7% and 87.2%,77.8,39.6,38.5,42.3,27.1,39.8,41.6
Cc1ccc(Nc2c(F)cccc2Cl)c(CC(=O)O)c1 [Lumiracoxib (COX-189)],96% and 98.3%,96.3,98.9,96,100,93.4,109,101
COC(=O)C1=C(C)NC(C)=C(C(=O)OCCN(C)Cc2ccccc2)C1c1cccc([N+](=O)[O-])c1 (stereo unspecified) [Nicardipine HCl],79.8% and 89.1%,80.5,81.8,91.3,87.9,81.1,85.8,85
CCn1c(=O)c(-c2ccc(Cl)cc2Cl)cc2cnc(Nc3ccc(N4CCNCC4)c(F)c3)nc21,1.46% and 1.57%,3.22,4.24,2.21,0.53,0.81,0.95,1.2
COc1ccc(C[C@H](N)C(=O)N[C@H]2[C@@H](O)[C@H](n3cnc4c(N(C)C)ncnc43)O[C@@H]2CO)cc1 [Puromycin 2HCl],1.95% and 1.45%,1.55,1.69,0.77,0.25,0.31,0.26,0.49
O=c1n(CCCN2CCN(c3cccc(Cl)c3)CC2)nc2ccccn12 [Trazodone hydrochloride (Desyrel)],102% and 99.9%,103,105,109,106,102,106,104
CC(C)(C)C1CCC(CC2=C(O)c3ccccc3C(=O)C2=O)CC1 (stereo unspecified) [Buparvaquone],76.6% and 81.5%,77,84.1,101,63.2,42.9,80.4,75.3
O[C@@H](COc1cccc2ncccc12)CN1CCN([C@@H]2c3ccccc3[C@@H]3[C@H](c4ccccc42)C3(F)F)CC1,60.6% and 54.3%,54.9,56.6,55.6,39.8,36.2,39.2,40.7
"C=C(C)C1CC=C(C)CC1 (single isomer, unassigned; (+)) [(+)-Dipentene]",114% and 103%,116,104,108,110,108,109,115
O=C([O-])c1ccccc1.[Na+] [Sodium benzoate],86.9% and 85.9%,86.1,83.9,90.9,93,89.5,86,97.5
COc1ccc(-c2oc3c(CC=C(C)C)c(O[C@@H]4O[C@H](CO)[C@@H](O)[C@H](O)[C@H]4O)cc(O)c3c(=O)c2O[C@@H]2O[C@@H](C)[C@H](O)[C@@H](O)[C@H]2O[C@@H]2OC[C@@H](O)[C@H](O)[C@H]2O)cc1 [Epmedin B],103% and 99.7%,102,105,93,110,102,103,99.5
CC(=O)Nc1nc(-c2cccc(NS(=O)(=O)c3cccc4c(N(C)C)cccc34)c2)cs1,61.8% and 63.7%,62,58.7,43.8,62.4,66.6,33.3,40.5
Clc1ccc(C(c2c[nH]c3ccccc23)c2c[nH]c3ccccc23)cc1,83% and 83.3%,76.5,86.3,93.2,62.7,73,92,96.7
CCN(CC)Cc1ccc2cc(COC(=O)Nc3ccc(C(=O)NO)cc3)ccc2c1 [ITF2357 (Givinostat)],1.36% and 7.22%,1.85,4.74,9.63,0.81,0.55,1.72,3.52
CC(C)N(CCCNC(=O)Nc1ccc(C(C)(C)C)cc1)C[C@H]1O[C@@H](n2ccc3c(N)ncnc32)[C@H](O)[C@@H]1O,94.6% and 92.6%,86.1,89.3,96.9,95.5,92,84.3,89.6
C[C@H](CCC(=O)O)[C@H]1CC[C@H]2[C@@H]3CC[C@@H]4C[C@H](O)CC[C@]4(C)[C@H]3C[C@H](O)[C@]12C [Deoxycholic acid],94.9% and 86.4%,87.3,93.7,103,94.7,95,94.5,93
Cc1ccccc1CN1C2=NCCN2C(=O)C2=C1CCN(Cc1ccccc1)C2 [TIC10 analogue],98.2% and 97.9%,95.9,104,104,103,103,88,101
